Bioassay records from PubChem BioAssay.
HSF1 inhib = HSF1 inhibition; NIH3T3-HGL HSE-luciferase, MG132-induced, luminescence 8 h; hits give low values; 300,000 compounds, 0.77% hits; activity change, negative = inhibition, % at 7.5 µM (by protocol);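 active means more than half of replicate wells show activity change below -50%, luminescence cut by over half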;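 further: luciferase reports HSF-1 transcriptional activity via heat shock element; 0% = median of DMSO wells and -100% = zero luminescence signal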
LGR2 antag = inhibitors of bursicon-induced Drosophila LGR2 receptor cAMP signaling; HEK293 LGR2, CRE-luciferase, bursicon-stimulated, 4 h; inhibition, % at 9.99 µM; 380,000 compounds, 0.35% hits; AID 720647;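 active means drop in luminescence signal, shown as inhibition above about 50% in the replicate tests, limit read from the data, passing the limit was not always enough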;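 further: agonist challenge used bursicon conditioned medium at about half maximal strength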
TROY signal inh = inhibitors of TROY-dependent NF-kB signaling | Q293 LMP1-TROYcd NF-kB luciferase reporter, 4 h | inhibition, % at 10 µM | 360,000 compounds, 0.98% hits | AID 1347056;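 active means compounds whose plate-normalised and pattern-corrected inhibition of the luciferase reporter signal at the single screening dose is 50% or more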
EBV LMP1 NFkB = reduces LMP1-driven NF-kappaB luciferase signal. AID 504558. inhibition, % at 12.5 µM. LMP1-induced NF-kappaB luciferase reporter cells, luminescence. 350,000 compounds, 0.69% hits; in the data active means inhibition above about 41%;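 further: 0% = neutral control wells and 100% = reference inhibitor control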
TWEAK Fn14 block = blocks TWEAK-Fn14 interaction in a reporter cell assay; TWEAK-stimulated Fn14 reporter cells, luciferase luminescence, 8 h; inhibition, % at 10 µM; 360,000 compounds, 2% hits; AID 1159606; in the data active means inhibition above about 50%
HSF-1 act = increases HSF-1 driven luciferase reporter signal | 300,000 compounds, 1.7% hits | NIH3T3-HGL HSF-1 luciferase reporter, MG132, 8 h; 100% = twice DMSO control signal | activation, % at 9 µM | AID 504408;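 active means mean replicate activation of at least 50% with a set share of replicates each reaching 50%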;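 further: 0% = median of the neutral control wells and 100% = twice that signal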
Active calls of the source: *. Sampled rows, rich in hits. Any-hit rate of the full collection: about 3.6%.

How did Cc1cc(O)c(CN(C)C)c2c1C(=O)/C(=C/c1ccco1)O2 do in these assays?
HSF1 inhib: 4; LGR2 antag: 8; TROY signal inh: 9; EBV LMP1 NFkB: -2; TWEAK Fn14 block: 5; HSF-1 act: 2

How did C=C1C(=O)O[C@@H]2[C@H]1[C@@H](OC(=O)/C(C)=C/C)C/C(C)=C\C(=O)/C=C(\C)[C@@H]2O do in these assays?
HSF1 inhib: -1; LGR2 antag: 55*; TROY signal inh: 29; EBV LMP1 NFkB: 67*; TWEAK Fn14 block: 67*; HSF-1 act: 2

How did C[C@H](CO)N1C[C@H](C)[C@@H](CN(C)S(=O)(=O)c2ccc(C(F)(F)F)cc2)OCc2ccccc2-c2c(n(C)c3ccccc23)C1=O do in these assays?
LGR2 antag: 26

Results for O=C(O)c1ccc2c(c1Nc1ccccc1)C(=O)c1ccccc1C2=O ?
HSF1 inhib: -7; LGR2 antag: -8; TROY signal inh: -1; EBV LMP1 NFkB: 43*; TWEAK Fn14 block: 18; HSF-1 act: -15

How did CC(=O)N1c2ccc(S(=O)(=O)N3CCCC3)cc2CC1C(=O)NCc1ccc(N(C)C)cc1 (configuration not stated) do in these assays?
HSF1 inhib: 18; LGR2 antag: 16; TROY signal inh: -22; EBV LMP1 NFkB: 4; TWEAK Fn14 block: -2; HSF-1 act: 57*

Results for CC(=O)Nc1cc2nn(-c3ccccc3)nc2cc1Cl ?
HSF1 inhib: 32; TROY signal inh: -27; EBV LMP1 NFkB: -18; TWEAK Fn14 block: 28; HSF-1 act: 46

How did CCn1c2ccccc2c2cc(/C=N/NC(=O)c3ccccc3)ccc21 do in these assays?
HSF1 inhib: 6; TROY signal inh: 0; EBV LMP1 NFkB: 79*; TWEAK Fn14 block: 9; HSF-1 act: 12

What do the screens show for `COc1ccc(CN(C)C[C@H]2Oc3c(NC(=O)NC4CCCCC4)cccc3C(=O)N([C@@H](C)CO)C[C@H]2C)cc1`?
LGR2 antag: -10

Results for CC(C)OC(=O)CN1C(=O)S/C(=C/c2ccc(N3CCCCC3)o2)C1=O ?
HSF1 inhib: 20; LGR2 antag: 1; TROY signal inh: -17; EBV LMP1 NFkB: -5; TWEAK Fn14 block: -16; HSF-1 act: 44

What do the screens show for `C[C@H](CO)N1C[C@H](C)[C@@H](CN(C)C(=O)c2ccc(F)cc2)Oc2ncc(C#CCN(C)C)cc2C1=O`?
LGR2 antag: 8

Results for Cc1ccc(N=C2NC(=O)CS2)c(C)c1 ?
HSF1 inhib: -2; EBV LMP1 NFkB: 3; TWEAK Fn14 block: 101*; HSF-1 act: -9

How did O=C(Nc1nc(-c2cccs2)c(C(=O)C(F)(F)F)s1)c1ccccc1 do in these assays?
HSF1 inhib: 8; LGR2 antag: 6; TROY signal inh: 60*; EBV LMP1 NFkB: -3; TWEAK Fn14 block: 56*; HSF-1 act: 14

What do the screens show for `O=C(COC(=O)c1ccccc1SCC(=O)NC1CCS(=O)(=O)C1)NC1CCS(=O)(=O)C1` (configuration not stated)?
HSF1 inhib: 2; LGR2 antag: 18; TROY signal inh: -2; EBV LMP1 NFkB: 3; TWEAK Fn14 block: -4; HSF-1 act: 6

What do the screens show for `C/C=C/c1ccc([C@@H]2[C@@H](CO)N(C(=O)c3cnccn3)C23CN(C(=O)CC)C3)cc1`?
LGR2 antag: 7

Results for CNC[C@H]1OCCCC[C@@H](C)Oc2ccc(NS(C)(=O)=O)cc2C(=O)N([C@@H](C)CO)C[C@@H]1C ?
LGR2 antag: -15

What do the screens show for `COc1ccccc1OCC(=O)NCCSCc1ccccc1Cl`?
HSF1 inhib: 16; LGR2 antag: -2; TROY signal inh: -21; EBV LMP1 NFkB: 10; TWEAK Fn14 block: 7; HSF-1 act: 27

Results for COc1cc(/C=C/C(=O)OCC(=O)Nc2ccccc2Sc2ccc(Cl)cc2)ccc1O ?
HSF1 inhib: -2; LGR2 antag: 5; TROY signal inh: 52*; EBV LMP1 NFkB: -2; TWEAK Fn14 block: 36; HSF-1 act: 11

What do the screens show for `O=C(Cn1c(/C=C/c2ccccc2)nc2ccccc21)Nc1ccc(F)cc1`?
HSF1 inhib: 39; LGR2 antag: -58; TROY signal inh: -134; EBV LMP1 NFkB: -10; TWEAK Fn14 block: -14; HSF-1 act: 57*

Results for CN1CCN(S(=O)(=O)c2ccc(Sc3nnnn3-c3ccccc3)c([N+](=O)[O-])c2)CC1 ?
HSF1 inhib: -41; TROY signal inh: 40; EBV LMP1 NFkB: -6; TWEAK Fn14 block: 100*; HSF-1 act: -44
